Assay [1] can be described thus: E. coli DRC41 culture turbidity changes, primary screen, E. coli filamentation inducer project, strain DRC41, OD650, 48 h (AID 1152).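 Further: E. coli MC1000 strain DRC41 lacking acrAB efflux pump and sulA.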 The conditions noted are these: E. coli DRC41 (acrAB sulA), higher = more signal, called active from +8 up or from −8 down.
Assay [2] can be described thus: small-molecule binders of probe aLefty1, primary screen, biochemical, small-molecule microarray, 635/667 nm fluorescence (AID 1153).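 Further: score merges spot fluorescence with signal-to-noise ratio from the scanned slide images.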 The conditions noted are these: higher = more signal.
A short description of assay [3]: PSAC antagonists in infected red cells, primary screen, cell-based, P. falciparum Indochina, OD700, 1 h (AID 1154). The conditions noted are these: P. falciparum Indochina infected RBC osmotic lysis, higher = more signal, called active from +8 up or from −8 down.
Assay [4] in a line: PSAC antagonists in infected red cells, primary screen, cell-based, P. falciparum Indochina, OD700, 2 h (AID 1155).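 Further: lysis reports solute entry through the parasite surface anion channel PSAC; channel blockers reduce lysis of infected cells.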 To be noted: P. falciparum Indochina infected erythrocytes, osmotic lysis OD700; higher = more signal, called active from +8 up or from −8 down.
Assay [5] is described as follows: osmotic lysis modulators in infected erythrocytes, primary screen, PSAC antagonist project, cell-based, P. falciparum Indochina, OD700, 3 h (AID 1156). To be noted: higher = more signal, called active from +8 up or from −8 down.
Assay [6] is described as follows: PSAC antagonists in infected red cells, primary screen, cell-based, P. falciparum Indochina, OD700, 18 h (AID 1157). The conditions noted are these: P. falciparum Indochina infected erythrocytes, osmotic lysis OD700, 18 h; higher = more signal, called active from +8 up or from −8 down.
A short description of assay [7]: modulators of S6 phosphorylation in cells, primary screen, cell-based, A549, cytoblot, luminescence, serum-stimulated (AID 1158).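 Further: serum-stimulated A549 lung adenocarcinoma cells; signal is phosphorylated S6 detected by cytoblot immunostaining with HRP secondary.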 The conditions noted are these: A549 phospho-S6 cytoblot, 5 h, higher = more signal.
Assay [8] addresses NADPH oxidase 2 (Homo sapiens) (UniProt P04839). Put plainly: NOX2-dependent H2O2 signal modulators, primary screen, NOX inhibitor project, cell-based, HEK293-NOX2, PMA-stimulated, Amplex Red fluorescence (AID 1159). Further: test concentration not given here. The conditions noted are these: 45 min, higher = more signal, called active from +8 up or from −8 down.
For assay [9], the target named is NADPH oxidase 4 (Homo sapiens) (UniProt Q9NPH5). Put plainly: NOX4-dependent H2O2 signal modulators, primary screen, NOX inhibitor project, cell-based, HEK293-NOX4, tetracycline-induced, Amplex Red fluorescence (AID 1160). To be noted: 45 min, higher = more signal, called active from +8 up or from −8 down.
Chain of NADPH oxidase 4 (Homo sapiens) (Q9NPH5 whole entry, looked up): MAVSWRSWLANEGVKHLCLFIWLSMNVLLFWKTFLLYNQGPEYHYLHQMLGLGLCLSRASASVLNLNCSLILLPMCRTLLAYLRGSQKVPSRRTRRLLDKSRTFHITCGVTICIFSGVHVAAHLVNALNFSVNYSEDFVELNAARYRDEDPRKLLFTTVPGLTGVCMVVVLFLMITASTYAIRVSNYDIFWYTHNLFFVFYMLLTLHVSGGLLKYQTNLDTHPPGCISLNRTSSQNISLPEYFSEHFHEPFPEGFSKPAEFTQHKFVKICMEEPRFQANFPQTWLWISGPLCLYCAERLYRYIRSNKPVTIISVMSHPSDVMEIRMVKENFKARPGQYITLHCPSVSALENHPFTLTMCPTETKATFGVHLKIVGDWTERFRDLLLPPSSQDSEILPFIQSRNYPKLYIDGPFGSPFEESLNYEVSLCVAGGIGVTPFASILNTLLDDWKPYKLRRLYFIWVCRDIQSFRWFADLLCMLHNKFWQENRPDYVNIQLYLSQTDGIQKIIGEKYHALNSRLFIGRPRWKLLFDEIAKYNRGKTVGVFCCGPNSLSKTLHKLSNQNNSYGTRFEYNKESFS
Assay [10] deals with NADPH oxidase 5 (Homo sapiens) (UniProt Q96PH1). Put plainly: NOX5-dependent H2O2 signal modulators, primary screen, NOX inhibitor project, cell-based, HEK293-NOX5, Amplex Red fluorescence (AID 1161). The conditions noted are these: HEK293-NOX5, ionomycin, 45 min, higher = more signal.
Chain of NADPH oxidase 5 (Homo sapiens) (Q96PH1 whole entry, looked up): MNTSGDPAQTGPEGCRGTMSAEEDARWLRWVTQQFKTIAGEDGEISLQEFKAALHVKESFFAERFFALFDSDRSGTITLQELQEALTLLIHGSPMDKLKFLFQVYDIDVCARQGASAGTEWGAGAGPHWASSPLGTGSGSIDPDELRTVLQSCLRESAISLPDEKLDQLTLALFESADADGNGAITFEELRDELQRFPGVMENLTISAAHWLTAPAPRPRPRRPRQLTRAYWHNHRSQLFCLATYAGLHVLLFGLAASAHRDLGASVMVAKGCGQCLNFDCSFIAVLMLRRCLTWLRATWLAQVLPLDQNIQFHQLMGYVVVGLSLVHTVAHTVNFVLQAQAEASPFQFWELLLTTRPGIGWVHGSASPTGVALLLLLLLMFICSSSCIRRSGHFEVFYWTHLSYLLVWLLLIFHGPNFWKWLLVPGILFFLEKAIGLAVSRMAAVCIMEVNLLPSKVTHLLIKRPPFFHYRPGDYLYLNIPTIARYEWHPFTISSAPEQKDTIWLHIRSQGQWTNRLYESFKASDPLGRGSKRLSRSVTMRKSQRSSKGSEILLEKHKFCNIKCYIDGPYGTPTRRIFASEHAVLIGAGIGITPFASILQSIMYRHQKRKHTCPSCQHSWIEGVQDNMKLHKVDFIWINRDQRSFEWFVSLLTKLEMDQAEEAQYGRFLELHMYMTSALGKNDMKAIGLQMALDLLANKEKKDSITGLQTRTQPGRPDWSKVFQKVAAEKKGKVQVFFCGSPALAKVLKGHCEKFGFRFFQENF

This is an account of results in PubChem BioAssay.

The source made the active and inactive calls.

Chain of NADPH oxidase 2 (Homo sapiens) (P04839 whole entry, looked up): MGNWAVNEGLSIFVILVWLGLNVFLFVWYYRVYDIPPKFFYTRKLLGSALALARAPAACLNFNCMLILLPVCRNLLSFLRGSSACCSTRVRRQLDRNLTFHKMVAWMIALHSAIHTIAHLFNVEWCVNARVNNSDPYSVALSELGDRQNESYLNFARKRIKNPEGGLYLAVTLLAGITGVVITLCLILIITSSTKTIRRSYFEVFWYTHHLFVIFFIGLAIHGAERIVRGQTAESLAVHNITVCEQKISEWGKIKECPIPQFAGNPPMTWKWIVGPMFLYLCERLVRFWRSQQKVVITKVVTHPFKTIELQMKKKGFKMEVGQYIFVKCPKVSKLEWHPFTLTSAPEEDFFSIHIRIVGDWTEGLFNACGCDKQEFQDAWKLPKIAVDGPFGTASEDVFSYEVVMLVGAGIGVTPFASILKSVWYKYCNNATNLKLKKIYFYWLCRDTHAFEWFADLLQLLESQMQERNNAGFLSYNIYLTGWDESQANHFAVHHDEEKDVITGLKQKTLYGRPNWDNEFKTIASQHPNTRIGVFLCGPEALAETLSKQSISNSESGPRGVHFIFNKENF

For `CN1C(=O)C2C=CC(C(O)c3ccc([N+](=O)[O-])cc3)N(N3CCCCC3)C2C1=O` (stereo not given), the z-score in assay [1] was -1.74 (inactive); in assay [3], 2.06 (inactive); in assay [4], 1.36 (inactive); in [5], -0.0207 (inactive); in assay [6], 0.9 (inactive); in [7], -0.919. In addition, the z-score in [8] was 0.114 (inactive); in [9] it was -2.07 (inactive); in assay [10], -1.12. For the same molecule, the composite z-score in [2] is 0.385.

For `CCCC[C@H]1OB(O)C[C@H]2C1=C(COC)C[C@H]1C(=O)N(C)C(=O)[C@H]12`, the z-score was -0.971 (inactive) in assay [1]; 0.431 (inactive) in assay [3]; 0.0082 (inactive) in assay [4]; -1.19 (inactive) in assay [5]; 0.232 (inactive) in assay [6]; -0.18 in assay [7]. Further, the values for the z-score in assay [8], in [9] and in assay [10] were -0.251 (inactive), 0.221 (inactive) and 0.786, respectively. The molecule also came in with a composite z-score in [2] of -0.196.

For the molecule `COc1cc2c(cc1OC)CN(C(=O)[C@H]1[C@@H]3C(=O)O[C@@H](c4ccccc4)[C@@H](c4ccccc4)N3[C@@H](c3ccc(O)cc3)[C@]13C(=O)Nc1ccccc13)CC2`, the z-score was -0.444 (inactive) in assay [1]; 0.734 (inactive) in assay [3]; -0.397 (inactive) in [4]; -0.473 (inactive) in assay [5]; 0.801 (inactive) in assay [6]; 0.0493 in assay [7]. Further, the z-score in assay [8] was 0.96 (inactive); in [9], 0.754 (inactive); in assay [10], 1.37. Moreover, in assay [2], the composite z-score is 0.0036.

Turning to `O=C1c2ccccc2[C@](Cc2ccccc2I)(C(=O)NCC(F)(F)F)[C@H](c2ccc(CO)cc2)N1Cc1ccccc1Cl`, the z-score in assay [1] was 0.193 (inactive); in [3], 4.4 (inactive); in assay [4], 0.208 (inactive); in [5] it was 1.84 (inactive); in assay [6], 0.499 (inactive); in assay [7], 0.312. For the same molecule, the z-score is 2.69 (inactive) in assay [8], 0.566 (inactive) in assay [9] and 1.05 in [10]. In addition, the composite z-score in [2] is -0.105.

In the case of `C=CC(=C)[C@H]1Oc2ccccc2S(=O)(=O)N2CCC[C@@H]12`, the z-score was -0.829 (inactive) in assay [1]; 4.63 (inactive) in assay [3]; 0.751 (inactive) in [4]; -0.309 (inactive) in [5]; 0.01 (inactive) in [6]; 0.0928 in assay [7]. Also, the z-score in assay [8] is -0.0944 (inactive); in assay [9], -1.04 (inactive); in [10], -1.38. Besides, in assay [2], the composite z-score amounted to 0.131.

Consider `Cc1ccc([C@@H]2C[C@@H](Sc3ccccc3)[C@H](C(=O)O)CN2S(=O)(=O)c2ccc(C)cc2)cc1`, for which the z-score was -1.07 (inactive) in assay [1]; 1.87 (inactive) in [3]; 0.835 (inactive) in assay [4]; -1.16 (inactive) in [5]; 0.759 (inactive) in assay [6]; -0.512 in assay [7]. The z-score in [8] was 2.06 (inactive); in assay [9] it was -1.97 (inactive); in [10] it was -0.41. In [2], this molecule showed a composite z-score of 0.481.

With `CC[C@@H]1C=C(C(=O)O)[C@H](c2ccc(Br)cc2)N1S(=O)(=O)c1ccc(C)cc1`, the z-score in assay [1] is -0.467 (inactive); in [3] it was 0.471 (inactive); in assay [4], 1.06 (inactive); in assay [5], -0.187 (inactive); in [6], 0.658 (inactive); in [7] it was -0.283. The z-score in assay [8] was 0.451 (inactive); in assay [9], -0.117 (inactive); in assay [10], 0.379. The same molecule yielded a composite z-score in assay [2] of -0.0989.

As for `O[C@@H](Cc1ccccc1)[C@H]1C2C=CCCC=C2CN1Cc1cccc(Cl)c1` (stereo not given in full), the z-score was 1.31 (inactive) in [1]; 2.58 (inactive) in [3]; 0.499 (inactive) in [4]; 1.33 (inactive) in assay [5]; 0.108 (inactive) in [6]; 0.399 in assay [7]. Moreover, the figures for the z-score in [8], in assay [9] and in assay [10] were -0.318 (inactive), -1.27 (inactive) and -0.609, respectively. In assay [2], this molecule registered a composite z-score of 0.0701.

As to `C=CCOC(=O)[C@H]1[C@@H]2C(=O)O[C@@H](c3ccccc3)[C@@H](c3ccccc3)N2[C@@H](c2ccc(OCCOC(=O)[C@H]3C[C@H]4C(=O)N[C@@H](CCCC[N+](C)(C)C)C(=O)N4[C@H]3c3ccc(O)cc3)cc2)[C@]12C(=O)Nc1ccc(I)cc12`, the z-score is -0.535 (inactive) in assay [1]; 3.9 (inactive) in assay [3]; 1.69 (inactive) in assay [4]; -3.16 (inactive) in assay [5]; 0.278 (inactive) in assay [6]; -0.519 in assay [7]. Also, the z-score in assay [8] was 0.595 (inactive); in assay [9], 0.72 (inactive); in [10], 0.895. For the same molecule, the composite z-score in assay [2] was 0.275.

As for `COc1ccc(CCNC(=O)[C@@H]2c3ccccc3C(=O)N(Cc3ccccc3Cl)[C@H]2c2ccc(CO)cc2)cc1`, the z-score in assay [1] was -0.497 (inactive); in [3] it was 3.59 (inactive); in [4], 0.474 (inactive); in [5] it was 0.209 (inactive); in assay [6], -0.11 (inactive); in assay [7], -0.144. Moreover, the z-score in [8] is -3.49 (inactive); in assay [9], 0.151 (inactive); in assay [10], -2.46. In assay [2], this molecule gave a composite z-score of -0.0999.

On to `CN(C)CCCC[C@@H]1NC(=O)[C@@H]2C[C@H](C(=O)NCCCCCCN)[C@H](c3cccc(OCCO)c3)N2C1=O`, for which the z-score in [1] was -0.3 (inactive); in assay [3], 3.07 (inactive); in assay [4], 0.198 (inactive); in assay [5], 1.87 (inactive); in assay [6], 0.105 (inactive); in [7], 0.292. The z-score in assay [8] is 0.956 (inactive); in assay [9], 1.14 (inactive); in assay [10] it was 0.941. The composite z-score in assay [2] is 1.1.

`COc1cc(NN2C(C(O)c3ccco3)C=CC3C(=O)N(c4ccccc4)C(=O)C32)cc(OC)c1OC` (stereo not given): the z-score in [1] was -1.37 (inactive); in [3], 0.886 (inactive); in [4] it was -1.47 (inactive); in [5], 1.06 (inactive); in [6], -1.28 (inactive); in assay [7] it was 1.29. In addition, the z-score in assay [8] was -3.15 (inactive); in assay [9], -4.23 (inactive); in assay [10], -5.73. Further, in [2], the composite z-score was -0.441.

Regarding `CC(C)OC(=O)C=C1C[C@@H](c2ccccn2)O[C@@H](c2ccccn2)O1`, the z-score was -0.167 (inactive) in [1]; 5.54 (inactive) in assay [3]; 1.2 (inactive) in assay [4]; -0.277 (inactive) in [5]; 0.562 (inactive) in [6]; -0.0693 in assay [7]. The z-score is -0.223 (inactive) in [8], -0.461 (inactive) in assay [9] and -0.405 in assay [10]. For the same molecule, in [2], the composite z-score was -0.0559.
